In PubChem BioAssay (Tox21):
Values joined by “and” are separate entries in the source; they are usually repeats but may differ in a detail not shown here. Equal values may be shown once. Results filed as inconclusive are left out. A call without a number means that no potency is given here. More than one record can exist for a structure, and the calls need not agree. Active and inactive are the calls of the source. The call rests on the fitted dose curve; in most records, active means well fitted curve in the direction sought with a large enough effect in the repeat runs; inconclusive means weak or mixed curves; inactive means no such curve, though single readings can be large; an effect the other way counts as inactive or inconclusive.

experiment: qHTS assay for identifying genotoxic compounds that show differential cytotoxicity against isogenic chicken DT40 cell lines with known DNA damage response pathways - Rev3 mutant cell line (AID 743014); conditions: chicken DT40 Rev3-/- viability, CellTiter-Glo, 40 h; series mostly up to 68.4 µM; further: nearly all actives have a fitted effect of over 55% in size
Potency means the concentration at half of the fitted maximal effect.

Structure (SMILES)	Potency
OC[C@@H](O)[C@@H](O)[C@H](O)[C@H](O)CO	inactive
NC(=O)NO	inactive and 61.1 µM (active)
Cc1cnc(NC(=O)C2=C(O)c3ccccc3S(=O)(=O)N2C)s1	inactive and 27.4 µM (active) and 8.63 µM (active)
C1CNCCN1	inactive and 62.9 µM (active)
N[C@@H](Cc1c[nH]c2ccccc12)C(=O)O	inactive
O=C1CCCCCN1	inactive
CO[C@H]1C=CO[C@@]2(C)Oc3c(C)c(O)c4c(O)c(c(/C=N/N5CCN(C)CC5)c(O)c4c3C2=O)NC(=O)/C(C)=C\C=C[C@H](C)[C@H](O)[C@@H](C)[C@@H](O)[C@@H](C)[C@H](OC(C)=O)[C@@H]1C	29.8 µM (active) and 24.6 µM (active)
Cc1ccc(O)c(-n2nc3ccccc3n2)c1	inactive
O=C(O)CN(CC(=O)O)CC(=O)O	inactive
NC(=O)N/N=C/c1ccc([N+](=O)[O-])o1	inactive and 43.3 µM (active)
C#C[C@]1(O)CC[C@H]2[C@@H]3CCC4=CC(=O)CC[C@@H]4[C@H]3CC[C@@]21CC	inactive and 27.3 µM (active)
Cc1cccc2ccccc12	inactive
COC1=CC(=O)C[C@@H](C)[C@]12Oc1c(Cl)c(OC)cc(OC)c1C2=O	30.4 µM (active) and 30.6 µM (active)
N[C@@H](Cc1c[nH]c2ccc(O)cc12)C(=O)O	inactive
CCCCCCCC(=O)OCC(O)CO (stereo not drawn)	inactive
CC1=C(/C=C/C(C)=C/C=C/C(C)=C/C(=O)O)C(C)(C)CCC1	77 µM (active) and 61.1 µM (active)
COc1ccc(C(=O)c2ccccc2)c(O)c1	inactive
O=C(O)Cc1cccc2ccccc12	inactive
C=C(C)OC(C)=O	inactive
NC(=O)c1ccc([N+](=O)[O-])cc1Cl	inactive
CCCCOC(=O)CCCCCCCCC(=O)OCCCC	68.6 µM (active)
NC(N)=NC(N)=NCCc1ccccc1	29.8 µM (active) and 17.1 µM (active) and 27.3 µM (active)
C[C@]12C[C@H](O)[C@H]3[C@@H](CCC4=CC(=O)CC[C@@]43C)[C@@H]1CC[C@@H]2C(=O)CO	inactive
C#C[C@]1(O)CC[C@H]2[C@@H]3CCc4cc(O)ccc4[C@H]3CC[C@@]21C	18.8 µM (active) and 27.1 µM (active)
CCCCCCCCOc1ccc(C(=O)c2ccccc2)c(O)c1	inactive and 61.1 µM (active)
C[C@]12CC[C@@H]3c4ccc(O)cc4CC[C@H]3[C@@H]1CCC2=O	inactive
O=[N+]([O-])c1ccc(O)cc1	inactive and 43.3 µM (active) and 54.5 µM (active)
CC(=O)/C=C/C1=C(C)CCCC1(C)C	inactive
CC(C)(C)CC(C)(C)c1ccc(O)c(-n2nc3ccccc3n2)c1	inactive
C=C(C)C(N)=O	inactive

experiment: qHTS assay for identifying genotoxic compounds that show differential cytotoxicity against isogenic chicken DT40 cell lines with known DNA damage response pathways - Rad54/Ku70 mutant cell line (AID 743015); conditions: DT40 Rad54/Ku70 mutant viability, CellTiter-Glo, 40 h; series mostly up to 66.8 µM; further: nearly all actives have a fitted effect of over 60% in size

Structure (SMILES)	Potency
OC[C@@H](O)[C@@H](O)[C@H](O)[C@H](O)CO	inactive
NC(=O)NO	inactive
Cc1cnc(NC(=O)C2=C(O)c3ccccc3S(=O)(=O)N2C)s1	inactive and 27.3 µM (active)
C1CNCCN1	inactive and 62.9 µM (active)
N[C@@H](Cc1c[nH]c2ccccc12)C(=O)O	inactive
O=C1CCCCCN1	inactive
CO[C@H]1C=CO[C@@]2(C)Oc3c(C)c(O)c4c(O)c(c(/C=N/N5CCN(C)CC5)c(O)c4c3C2=O)NC(=O)/C(C)=C\C=C[C@H](C)[C@H](O)[C@@H](C)[C@@H](O)[C@@H](C)[C@H](OC(C)=O)[C@@H]1C	26.6 µM (active) and 15.5 µM (active)
Cc1ccc(O)c(-n2nc3ccccc3n2)c1	26.6 µM (active) and inactive
O=C(O)CN(CC(=O)O)CC(=O)O	inactive
NC(=O)N/N=C/c1ccc([N+](=O)[O-])o1	29.8 µM (active) and inactive and 38.6 µM (active)
C#C[C@]1(O)CC[C@H]2[C@@H]3CCC4=CC(=O)CC[C@@H]4[C@H]3CC[C@@]21CC	inactive and 19.3 µM (active) and 54.5 µM (active)
Cc1cccc2ccccc12	inactive
COC1=CC(=O)C[C@@H](C)[C@]12Oc1c(Cl)c(OC)cc(OC)c1C2=O	30.4 µM (active) and 27.3 µM (active)
N[C@@H](Cc1c[nH]c2ccc(O)cc12)C(=O)O	inactive
CCCCCCCC(=O)OCC(O)CO (stereo not drawn)	inactive
CC1=C(/C=C/C(C)=C/C=C/C(C)=C/C(=O)O)C(C)(C)CCC1	29.8 µM (active) and 61.2 µM (active) and 54.4 µM (active)
O=C(O)Cc1cccc2ccccc12	inactive
C=C(C)OC(C)=O	inactive
NC(=O)c1ccc([N+](=O)[O-])cc1Cl	inactive
CCCCOC(=O)CCCCCCCCC(=O)OCCCC	inactive
NC(N)=NC(N)=NCCc1ccccc1	17.1 µM (active) [middle of 4 runs]
C[C@]12C[C@H](O)[C@H]3[C@@H](CCC4=CC(=O)CC[C@@]43C)[C@@H]1CC[C@@H]2C(=O)CO	48.6 µM (active)
C#C[C@]1(O)CC[C@H]2[C@@H]3CCc4cc(O)ccc4[C@H]3CC[C@@]21C	21.1 µM (active) and 43 µM (active)
CCCCCCCCOc1ccc(C(=O)c2ccccc2)c(O)c1	inactive and 68.6 µM (active)
O=[N+]([O-])c1ccc(O)cc1	inactive and 54.5 µM (active)
CC(=O)/C=C/C1=C(C)CCCC1(C)C	inactive
CC(C)(C)CC(C)(C)c1ccc(O)c(-n2nc3ccccc3n2)c1	inactive
C=C(C)C(N)=O	inactive
